# MPTP block = mitochondrial permeability transition pore inhibitors, primary screen, biochemical, isolated mouse mitochondria, absorbance; AID 602449, 2012; inhibition, % at 10 µM; hit rate 1.4% among 360,000; Ca2+ swelling absorbance, 30 min;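 active = inhibition of 50% or more, scaled per plate between neutral and stimulator controls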;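 also: 0% = DMSO wells given calcium and 100% = 1 mM EGTA wells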
# NR3A LBD binder = binders of NR3A ligand-binding domain, primary screen, biophysical, differential scanning fluorimetry, uHTS | Tm shift relative to glycine control, % at 25 µM | hit rate 2.5% among 340,000 | NR3A LBD differential scanning fluorimetry, Tm shift; 0% = protein alone, 100% = glycine-bound protein;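 active = melting temperature shift of at least 10% of the positive control shift, at one fixed dose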
# ANO1 activ = TMEM16A chloride channel activators or potentiators, primary screen, cell-based, HTS | Anoctamin-1 (Mus musculus), Q8BHY3 | HEK293 TMEM16A/YFP-H148Q/I152L, iodide quench fluorescence; hits give low values | B-score at 10 µM | hit rate 0.3% among 340,000;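 active = fluorescence-ratio B-score plate-corrected deviation score at least 3 library SD below zero, with starting fluorescence score within 5 deviations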;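 also: channel opened by trigger with iodide after compound preincubation; score built on the fluorescence ratio of max minus min over baseline; more negative score means more quench and so TMEM16A activation or potentiation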
# Target sequence (Q8BHY3 whole entry, looked up): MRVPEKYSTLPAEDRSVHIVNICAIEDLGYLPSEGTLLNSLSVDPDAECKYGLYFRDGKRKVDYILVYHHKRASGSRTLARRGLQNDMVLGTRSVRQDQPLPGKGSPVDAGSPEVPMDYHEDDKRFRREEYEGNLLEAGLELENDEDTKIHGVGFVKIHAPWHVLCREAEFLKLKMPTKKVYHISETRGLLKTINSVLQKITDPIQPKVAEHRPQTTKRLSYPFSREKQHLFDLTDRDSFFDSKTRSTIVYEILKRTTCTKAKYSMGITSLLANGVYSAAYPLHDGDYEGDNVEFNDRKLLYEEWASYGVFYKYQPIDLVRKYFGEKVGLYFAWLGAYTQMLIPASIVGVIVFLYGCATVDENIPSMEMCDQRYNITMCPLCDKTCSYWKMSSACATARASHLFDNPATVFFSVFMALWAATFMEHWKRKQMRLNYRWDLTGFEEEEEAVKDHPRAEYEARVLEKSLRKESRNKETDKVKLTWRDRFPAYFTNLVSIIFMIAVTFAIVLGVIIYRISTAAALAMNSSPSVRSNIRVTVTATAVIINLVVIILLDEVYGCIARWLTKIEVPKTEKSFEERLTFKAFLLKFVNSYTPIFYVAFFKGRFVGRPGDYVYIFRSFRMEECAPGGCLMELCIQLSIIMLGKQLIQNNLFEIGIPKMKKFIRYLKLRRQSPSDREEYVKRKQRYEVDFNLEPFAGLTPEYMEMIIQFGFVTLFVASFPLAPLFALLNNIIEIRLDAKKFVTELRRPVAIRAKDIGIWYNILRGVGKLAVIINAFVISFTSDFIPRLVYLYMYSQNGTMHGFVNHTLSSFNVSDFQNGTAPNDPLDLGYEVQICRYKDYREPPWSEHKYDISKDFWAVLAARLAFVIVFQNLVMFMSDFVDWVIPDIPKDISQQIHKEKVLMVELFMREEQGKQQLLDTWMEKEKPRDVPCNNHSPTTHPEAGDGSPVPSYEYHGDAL
# CRFR2-BP antag = antagonists of CRF-BP/CRF-R2 complex, primary screen, cell-based, HEK293, calcium dye fluorescence, uHTS; CRF-induced calcium fluorescence; inhibition, % at 11.8 µM; hit rate 0.59% among 350,000; AID 588475, 2011;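 active = inhibition of the ligand-induced calcium signal above about 50% at the single tested concentration, limit read from the data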
# CRFR2-BP ag = agonists of CRF-BP/CRF-R2 complex, primary screen, cell-based, HEK293, calcium dye fluorescence, uHTS; CRF-binding protein / CRF receptor 2 complex (human); calcium dye fluorescence (FLIPR); percent of saturating CRF peptide response; activation, % at 13.2 µM; hit rate 0.46% among 350,000;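 active = activation of at least 50%, plus an integration ratio under a set limit after plate pattern correction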;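 also: plate controls were neutral control wells without compound for no effect and CRF at EC100 for full effect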
# TMEM16A inh = TMEM16A chloride channel inhibitors, primary screen, cell-based, HTS; HEK293 TMEM16A/YFP iodide influx fluorescence, ionomycin; normalized B-score (activity score, 25-100; higher = stronger inhibition) at 10 µM; hit rate 1.2% among 310,000; AID 588511, 2011;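 active = ratio plate-corrected score three or more library SD toward inhibition, starting fluorescence score within five deviations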;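 also: score derived from kinetic fluorescence span divided by baseline fluorescence per well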
# MPTP counter = fluorescence retest of MPTP screen hits in isolated mitochondria, single concentration; AID 624504, 2012; shares compounds with MPTP block; membrane potential, Rhodamine 123 fluorescence; inhibition, % at 10 µM; hit rate 78% among 5,000; in the data active = inhibition above about 22%;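 also: 0% = DMSO vehicle and 100% = positive control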
# MPTP abs DR = mitochondrial permeability transition pore inhibitors, dose response, biochemical, absorbance, uHTS hits; hit rate 58% among 780; IC50, µM; shares compounds with MPTP block; isolated mitochondria swelling; in the data active = IC50 below about 20 µM
# MPTP counter DR = fluorescent counter-screen in isolated mitochondria, dose response, counter-screen for MPTP inhibitor project, biochemical, fluorescence, uHTS hits. IC50, µM. shares compounds with MPTP block. hit rate 49% among 780. isolated mitochondria counterscreen, fluorescence read-out; in the data active = IC50 below about 80 µM
# * hit, by the source's call; i = inactive; / = not tested or not shown. Shown are actives, neighbours in structure and some others; about 5.1% of the full set was active somewhere.
SMILES,MPTP block,NR3A LBD binder,ANO1 activ,CRFR2-BP antag,CRFR2-BP ag,TMEM16A inh,MPTP counter,others
O=C(Nc1ccc(Cl)cc1)Nc1nnc(Cc2ccc([N+](=O)[O-])cc2)s1,82.6*,-0.4,i,9.3,0.3,i,63.5*,
Cc1[nH]nc(-c2ccc(O)c(C)c2O)c1Oc1ccccc1,31.2,-8.1,i,13.6,-0.7,i,/,
COc1ccc(-c2cc(=Nc3ccc(C)cc3)c3ccccc3o2)cc1,62.6*,2.4,i,0.5,-1.6,i,12.0,MPTP abs DR=>100;MPTP counter DR=13.5*
CCc1ccc(-c2nc(CSCC(=O)N3CCN(c4ccccn4)CC3)c(C)o2)cc1,80.0*,1.4,i,-4.3,1.7,100*,58.4*,
CC(C)NC(=O)C1(C)CSCC(=O)N1Cc1cccs1 (stereo unspecified),-1.4,/,/,/,/,/,/,
COc1ccccc1CNS(=O)(=O)c1ccc(NC(C)=O)cc1,-1.4,0.6,i,3.8,-0.9,i,/,
COc1ccc(N2CCN(c3ncnc4c3[nH]c3ccccc34)CC2)cc1,79.1*,-3.5,i,6.9,-1.0,i,106.5*,
CCCCn1nnnc1C(c1cc2ccccc2o1)N1CCN(C/C=C/c2ccccc2)CC1 (stereo unspecified),3.0,/,/,/,/,/,/,
O=C(NCCCc1ccccc1)c1cccc(NC(=O)c2ccccc2)c1,1.2,-3.1,i,7.2,-0.6,/,/,
COc1ccc(NC(=S)Nc2ccc3nsnc3c2)cc1,59.9*,23.5*,i,-13.8,2.8,i,77.6*,
CN1CC2=Cc3ccccc3OC23Oc2ccccc2C=C3C1,64.6*,-1.6,i,-6.9,0.9,i,-6.2,MPTP abs DR=i;MPTP counter DR=>80
CCOC(=O)COc1ccc(S(=O)(=O)Nc2ccc(C)cc2)cc1,2.0,-0.7,i,-29.5,5.8,i,/,
Cc1c(NC(=O)c2cc3c(s2)-c2ccccc2OC3)cccc1[N+](=O)[O-],63.7*,0.9,i,-69.9,-1.6,i,76.7*,
COc1cccc(C(=O)Nc2ccc(NC(=O)Cc3ccccc3)cc2)c1,1.1,7.6,i,3.4,-1.1,i,/,
O=[N+]([O-])c1ccc(NC(=S)N2CCc3ccccc3C2)cc1,58.0*,-2.6,i,5.8,-1.5,i,65.3*,
CS(=O)(=O)c1ccc2nc(NC(=O)Nc3ccc(Cl)c(Cl)c3)sc2c1,95.4*,31.4*,i,3.9,0.2,i,70.8*,
Cc1ccc(C(C)C)c(OCCNC(=O)c2ccccc2O)c1,88.0*,0.1,i,1.4,2.7,i,83.2*,
COc1cccc(CNC(=O)c2cc3c(C)nc4ccccc4c3o2)c1,59.9*,-8.7,i,-16.6,-5.8,i,33.6*,
Cc1csc(=NC(=O)c2ccccc2)n1Cc1ccco1,0.0,2.2,i,26.9,-1.8,i,/,
CC1=CC(C)(C)N(C(=O)CSc2ncn[nH]2)c2ccccc21,-3.1,-0.8,i,-18.9,4.1,i,/,
C/C(NCCc1ccccc1)=C1/CCOC1=O,1.0,/,/,2.9,-0.7,/,/,
Cc1ccc2sc(N(CCCN(C)C)C(=O)c3ccc(S(=O)(=O)N4CCc5ccccc5C4)cc3)nc2c1C,89.7*,14.1*,i,-11.9,-1.1,i,-5.3,MPTP abs DR=i;MPTP counter DR=>80
CC(=O)c1ccc(S(=O)(=O)N(C)CCCC(=O)N(C)Cc2c(F)cccc2Cl)cc1,-0.1,-3.9,i,8.1,-1.6,i,/,
C[n+]1cccc(/C=N/Nc2nc(Cl)c(C#N)c(Cl)c2Cl)c1,65.4*,-0.1,i,-3.8,2.7,i,64.4*,
O=C(Nc1ccc(Cl)cc1)Nc1cccnc1,63.6*,12.7*,i,11.8,-0.6,i,82.7*,
SMILES,MPTP block,NR3A LBD binder,ANO1 activ,CRFR2-BP antag,CRFR2-BP ag,TMEM16A inh,MPTP counter,others
Cc1ccc(C)c(NC(=S)NC(NC(=O)/C=C/c2ccccc2)C(Cl)(Cl)Cl)c1 (stereo unspecified),100.3*,13.8*,i,19.5,-0.3,i,64.9*,
CC(=O)C[C@H]1c2cc(C(F)(F)F)ccc2S(=O)(=O)N1Cc1ccccc1,-0.9,-0.2,i,3.6,1.1,i,/,
CC[C@H](C)Cc1cn([C@@H](CCCCN)C(=O)NCCCCCCCCCCC(=O)N2CCNCC2)nn1,89.1*,0.9,i,3.5,-0.3,i,-13.3,
Cc1csc(NC(=O)CSc2nnc(-c3ccoc3C)o2)n1,-0.2,-0.8,i,9.2,-2.6,i,/,
Brc1ccc(-c2cnco2)cc1,-0.2,-0.1,i,-8.6,4.0,i,/,
CCCCn1c(/C=N/Nc2nc3ccccc3[nH]2)nc2ccccc21,100.4*,-5.4,i,-8.2,-0.3,i,84.0*,
CN(C)CCCN(C(=O)c1ccc2c(c1)CCCC2)c1nc2ccc(Cl)cc2s1,90.1*,11.0*,i,-191.3,21.0,i,-7.5,
C[N+](C)(C)c1ccc(/C=N/Nc2nc(Cl)c(C#N)c(Cl)c2Cl)cc1,92.4*,-0.5,i,20.4,-1.9,i,95.2*,
Cn1c(=O)[nH]c(=O)c2c1nc(Br)n2Cc1cccc(Br)c1,5.3,0.0,i,-27.0,-1.9,i,/,
Cn1nc(C(F)(F)F)c(-c2cccc(C(F)(F)F)c2)c1NC(=O)c1ccco1,4.5,-0.4,i,19.4,1.6,i,/,
O=C(CCNC(=O)c1ccc(Cl)cc1)NNC(=O)c1ccc(F)cc1,-2.8,1.2,i,-12.8,0.2,/,/,
CCOC(=O)[C@]12CCC=C1N(Cc1ccc(Cl)cc1Cl)C(=O)[C@H](CC(=O)NCCCN1CCCC1=O)C2,-0.3,/,/,/,/,/,/,
CC1CCC(NC(=O)c2ccc(NC3=NC4CS(=O)(=O)CC4S3)cc2)CC1 (stereo unspecified),0.7,-1.1,i,-5.5,2.7,i,/,
CN1C[C@@H]2C(c3ccc(Cl)nc3)C3(c4ccccc4)CC2(C3)[C@H]1c1ccccc1 (stereo partly specified),4.2,-1.8,i,-10.5,1.2,i,/,

# High-throughput results deposited in PubChem by several laboratories.
